Results with a measured potency or affinity are listed apart. Activity calls are given as the source filed them. The rule behind the calls is not given here.

This assay can be described thus: HepG2 cell cytotoxicity, dose response, cytotoxicity control, dry powder samples (AID 720568). Conditions: plate reader; series mostly up to 15 µM.
In the case of `COc1cc(Nc2c3c(nc4ccccc24)CCCC3)cc(OC)c1OC`, the compound was called inactive.

Consider `COc1ccc(NC(=O)C(=O)c2cn(CC(=O)N3CCCC3)c3ccccc23)cc1`, for which the call was inactive. With `COc1ccccc1OCC(=O)NNC(=O)c1ccoc1C`, the outcome was inactive. `CCOc1ccc(S(=O)(=O)NCc2ccccn2)cc1NC(=O)c1ccccc1F`: the compound was called inactive.

For `CCOC(=O)COc1cccc2c(=O)n(CC(=O)NCc3ccccc3)ccc12`, the call was inactive. The value for `CCOc1ccc(NC(=O)c2cc(OC)nc3ccccc23)cc1` was “inactive”. Under `CCC1=Nc2cc(C(=O)NCCCOC)ccc2Sc2ccccc21` stands “inactive”. Under `COC(=O)c1cn(C(=O)c2ccc(OC)cc2)c2ccccc12` stands “inactive”; under `Cc1ccc(CCC(=O)Nc2ncc(Cc3cc(Cl)ccc3Cl)s2)o1`, “inactive”. For `CCOC(=O)c1ccc(Oc2cc(C)nc(SC)n2)cc1`, the compound was classed as inactive. For the compound `COc1ccc(-c2nnc(SCc3ccccc3)o2)cc1`, the compound was called inactive. For `Cc1cc(=O)[nH]c(N/N=C/c2cc(C)n(CC(F)(F)F)c2C)n1`, the outcome was inactive. As for `COc1ccccc1CSc1nnc(-c2ccccc2)o1`, the result was inactive. In the case of `CCCCOc1ccccc1C1CC(=O)NC2=C1C(=O)CCC2` (stereo unspecified), the call was inactive.

Regarding `Cc1cc(NC(=O)CSc2nc(-c3ccco3)cc(C(F)(F)F)n2)no1`, the compound was called inactive. In the case of `CC(=O)N1CCC(=O)c2cc3ccccc3cc21`, the compound was classed as inactive.

On to `Cc1[nH][nH]c(=O)c1C(c1ccc(-c2ccc(Cl)c(Cl)c2)o1)c1c(C)[nH][nH]c1=O`, for which the compound was called inactive. As to `COc1cccc(N2CCN(C(=O)c3ccc(CS(=O)c4ccc(C)cc4)o3)CC2)c1` (stereo unspecified), the compound was called inactive. The value for `COc1ccccc1-c1nnc(SCc2ccccc2)o1` was “inactive”. For the compound `CCN(CC)CCC(=O)Nc1cccc2c1C(=O)c1ccccc1C2=O`, the call was inactive. Consider `COc1cc(-c2nnc(SCC3(c4ccc(Br)cc4)OCCO3)o2)cc(OC)c1OC`, for which the compound was called inactive.

The record behind these values is PubChem BioAssay AID720568 (Broad Institute, 2013).
